L3MBTL1 block – inhibitors of human L3MBTL1. Potency, µM (doses to about 57.1 µM), for inactives: at the top dose activity, negative = inhibition, most hits filed as inhibitors. AlphaScreen L3MBTL1–H3K9me1 peptide binding. Q9Y468. 230,000 compounds, 0.66% hits; also: nearly all actives have a fitted effect of over 60% in size
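First, the protein-peptide complex forms for 30 min at room temperature (L3MBTL1 50 nM, biotinylated H3K9me1 peptide 75 nM). Next, compounds are pin-transferred and incubated 30 min. Finally, AlphaScreen beads are added and read after 30 min.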
BLM inh – blocks DNA unwinding by human BLM helicase; recombinant BLM DNA unwinding, fluorescence dequenching; Potency, µM (doses to about 56.1 µM), inactives show top-dose activity change, negative = inhibition, actives largely listed as inhibitors; 350,000 compounds, 0.2% hits;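 also: plate controls were vehicle for no effect and no enzyme for full effect; nearly all actives have a fitted effect of over 35% in size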
APE1 inh – inhibitors of human APE1 endonuclease; P27695; recombinant APE1, TAMRA/BHQ-2 abasic DNA cleavage fluorescence; Potency, µM (doses to about 65.8 µM), for the others: at the highest dose activity change, negative = inhibition, most hits filed as inhibitors; 350,000 compounds, 0.35% hits; AID 2517;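 also: plate controls were vehicle for no effect and reference inhibitor for full effect; nearly all actives have a fitted effect of over 55% in size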
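Activity was derived from the fluorescence gain between first and third kinetic reads (60 s intervals, ex 525/em 598 nm) after 50 nM THF-abasic TAMRA/BHQ-2 duplex was added to 0.75 nM APE1 preincubated 15 min with compound.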
JMJD2E inh – inhibitors of human JMJD2E histone demethylase; AID 2147; B2RXH2; JMJD2E catalytic domain, FDH-coupled NADH fluorescence (FDH is formaldehyde dehydrogenase); 230,000 compounds, 1.6% hits; Potency, µM (highest dose often 57.1 µM), without a hit: at the top dose activity change, negative = inhibition, actives largely listed as inhibitors; active = well fitted inhibition curve with a large enough effect, not every such curve was filed as active; inconclusive = small, poorly fitted or top-dose-only effect, or another doubt; inactive = no such curve, though single readings can be large or run the other way;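 also: 0% = wells with enzyme and -100% = buffer wells without enzyme; nearly all actives have a fitted effect of over 50% in size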
RECQ1 inh – RECQ1 (human) helicase inhibition; P46063; RECQ1 DNA unwinding, red fluorescence kinetic read; Potency, µM (highest dose often 57.3 µM), inactives show at the highest dose activity, negative = inhibition, actives largely listed as inhibitors; 240,000 compounds, 0.54% hits; AID 2549;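 also: plate controls were vehicle for no effect and no enzyme for full effect; nearly all actives have a fitted effect of over 30% in size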
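50 nM RECQ1T1 preincubated 15 min with compound in Tris pH 8.0 buffer with MgCl2, DTT, Tween-20 and 2.5 ug/ml poly(dI-dC); started with 200 nM TAMRA/BHQ-2 forked duplex and 2 mM ATP. Unwinding read as fluorescence (525/598 nm), two reads 2 h apart.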
* = called active by the depositor; i = inactive; ? = inconclusive; . = not tested or not shown; ! = not confirmed by another sample; [ ] = remark or other dose. This excerpt belongs to a sample that is enriched for hits. Unless noted, calls follow the shape of the dose curve; as a rule, active = well fitted curve in the direction sought with a large enough effect; inconclusive = small, poorly fitted or top-dose-only effect, or another doubt; inactive = no such curve, though single readings can be large; an effect the other way counts as inactive or inconclusive. Unless noted, % is scaled to controls: 0 for no effect and ±100 for the full control effect; potency is read from the fitted curve at half-maximal effect.

SMILES	L3MBTL1 block	BLM inh	APE1 inh	JMJD2E inh	RECQ1 inh
C=CCn1c(O)c(N=Nc2c(C)n(C)n(-c3ccccc3)c2=O)c(=O)[nH]c1=S	20µM*	-8%	-2%	5%	2%
COc1cc2c(cc1O)C[C@H]1NCCc3cc4c(c-2c31)OCO4	35µM*	9%	?	?	-8%
COc1cc2c(cc1OC)-c1c3c(cc4c1[C@@H](C2)N(C)CC4)OCO3	-9%	0%	-8%	?	-25%
Cc1nc(Cl)sc1C(=O)Nc1ccc2ccccc2c1	14%	-1%	17%	?	i
[O]=[Cr](=[O])([OH])[O][Cr](=[O])(=[O])[OH]	.	1µM*	25µM*!	.	13µM*
C=COC(C)=O	.	.	5%	.	8%
CCC(C#N)(CC)P(=S)(c1ccccc1)c1ccccc1	23%	-13%	10%	6%	-14%
Cc1ccnc(-n2c(C)cc(C=C3C(=O)N(C)C(=S)N(C)C3=O)c2C)c1	-6%	-12%	8%	-28%	40µM*
Nc1nonc1C(=O)N/N=C/c1ccc([N+](=O)[O-])o1	35µM*	-9%	-1%	-5%	-1%
CN(C)[C@@H]1C(=O)C(C(N)=O)=C(O)[C@@]2(O)C(=O)C3=C(O)c4c(O)ccc(Cl)c4[C@@](C)(O)[C@H]3C[C@@H]12	.	-6%	45%	.	.
CC1C2Cc3ccc(O)cc3[C@]1(C)CCN2CCc1ccccc1 (stereo partly drawn)	3%	.	36%	.	.
CCCCCCNc1nc(OC)nc(N2CC3CC(C2)c2cccc(=O)n2C3)n1 (stereo not drawn)	1%	2%	5%	1%	i
COc1cccc(N2CCN(Cc3ccc(Cl)cc3)CC2)c1	-24%	-2%	-9%	20µM*	-5%
Cc1ccc(N2C(=O)NC(=O)/C(=C\c3ccc([N+](=O)[O-])o3)C2=O)cc1	3.5µM*	-5%	?	-9%	?
COc1ccc(Br)cc1CN1CCN(C(=O)Cc2ccccc2)CC1	.	-2%	2%	?	-6%
CCN(C(=O)CN1CC=C(c2ccccc2)CC1)c1c(N)n(Cc2ccccc2)c(=O)[nH]c1=O	3%	-7%	3%	-12%	i
CCn1cc(C=C2C(=O)NC(=O)NC2=O)c2ccccc21	.	-1%	-3%	.	.
O=C1C=Cc2ccccc2C1=O	-25%	-1%	?	14µM*	28µM*
CC1[C@H]2Cc3ccc(O)cc3[C@]1(C)CCN2CCc1ccccc1 (stereo partly drawn)	?	.	15%	.	.
Cc1ccc(/C=C2\C(=O)NC(=S)N(c3ccc(F)cc3)C2=O)o1	16µM*	-4%	45%	.	.
CC(C)CCCC1(C)C=Cc2c(O)c3c(c(CCC(C)C)c2O1)OC12C(CC4CC1C(C)(C)OC2(CCC(C)C(=O)O)C4O)C3=O (stereo not drawn)	.	-10%	-6%	-10%	i
O=C(N/N=C/c1c(O)n(CCc2ccccc2)c(=O)[nH]c1=O)c1ccccc1O	.	-6%	-1%	28µM*	-5%
COc1cccc(N2C(=O)/C(=C/c3ccc(C)o3)C(=O)NC2=S)c1	.	-13%	34%	.	.
COc1ccccc1-n1c(O)c(/C=N/NC(=S)Nc2ccccc2)c(=O)[nH]c1=S	41%	1%	-6%	28µM*	-5%
CCc1cccc(C)c1NC(=S)N1CC2CC(C1)c1cccc(=O)n1C2 (stereo not drawn)	8%	1%	3%	3%	-4%
CC(=O)OC1CCC2(C)C3=C(CCC2C1(C)C)[C@]1(C)CCC(C(C)CCC=C(C)C)[C@]1(C)CC3 (stereo partly drawn)	.	-4%	?	-11%	i
CC(=O)[O-].CC(=O)[O-].O.O.[Cd+2]	.	.	0.79µM*	.	-22%
Cc1nccc2c1[nH]c1ccc(Br)cc12	-10%	.	-5%	.	.
CCN1C(=O)C(=C/C=C/c2ccco2)C(=O)N(CC)C1=S	13µM*	11%	?	16µM*	-22%
Cc1c(OCC(F)(F)F)ccnc1CS(=O)c1nc2ccccc2[nH]1 (stereo not drawn)	-17%	-10%	3%	14µM*!	25%
